Screens as filed in PubChem.
This is one part of a sample in which hits are shown more often than they occur.
VHR inh color: VHR1 phosphatase inhibitors, primary screen, biochemical, colorimetric, HTS | recombinant VHR phosphatase, colorimetric substrate read-out | inhibition, % at 20 µM | 0.7% of 50,000 active | AID 1992, 2009; in the data active means inhibition above about 60%
Target sequence (P51452 whole entry, looked up): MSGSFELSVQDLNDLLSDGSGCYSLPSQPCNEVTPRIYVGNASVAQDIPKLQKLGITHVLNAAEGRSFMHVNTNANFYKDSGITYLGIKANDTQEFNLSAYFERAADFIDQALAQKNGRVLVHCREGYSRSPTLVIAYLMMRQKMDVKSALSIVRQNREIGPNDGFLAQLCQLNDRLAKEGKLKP
* marks the source's active call; other numbers are inactive results.

SMILES	VHR inh color
COc1cccc(C2CC(=O)Nc3c2cc(Br)c2ccccc32)c1OC (stereo not drawn)	6
COc1cccc(-n2c(/C=C/c3c(C)[nH]c4ccccc34)nc3ccccc3c2=O)c1	76*
Cc1ccc(-c2csc(N)c2C(=O)OC(C)C)cc1	52
O=C(c1ccc(F)cc1)N1CCN(Cc2ccc3c(c2)OCO3)CC1	0
O=C1NC(=O)N(c2ccc(Cl)cc2)C(=O)/C1=C\c1ccc(-c2ccc([N+](=O)[O-])cc2)o1	-16
O=C(O)CN1C(=O)/C(=C/c2c(Cl)cccc2Cl)SC1=S	-20
C(=N\n1cnnc1)/c1cccc(OCCOc2ccc(C3CCCCC3)cc2)c1	104*
COc1cc(C2/C(=C(/O)c3ccccc3)C(=O)C(=O)N2c2cccc(C(F)(F)F)c2)ccc1O (stereo not drawn)	-1
Cc1ccc(-c2csc(N)c2C(=O)OC(C)C)cc1C	84*
Cc1cc(=O)[nH]c2cc(-c3ccccc3)nn12	97*
COCCOC(=O)C1=C(C)NC2=C(C(=O)CCC2)C1c1ccccc1I (stereo not drawn)	-22
COc1ccccc1CNC1CCCCC1OC (stereo not drawn)	7
O=S(=O)(NCCCNS(=O)(=O)c1ccc(Cl)cc1)c1ccc(Cl)cc1	-13
CC1(C)CC(=O)C2=C(C1)Nc1ccccc1NC2c1coc2ccccc2c1=O (stereo not drawn)	3
CCCOC(=O)c1c(N)sc2c1CCC2	8
O=C1CC(c2ccccc2)CC2=C1C(c1coc3ccccc3c1=O)Nc1ccccc1N2 (stereo not drawn)	112*
O=C(Nc1ccccc1)Nc1nc(C(c2ccccc2)c2ccccc2)cs1	88*
CN1C(=O)/C(=C/c2ccc(-c3ccc([N+](=O)[O-])cc3)o2)SC1=S	8
O=c1[nH]c(/C=C/c2ccccc2)c([N+](=O)[O-])c(=O)[nH]1	0
CN(C)/C=C/C=C1C(=O)OC(C)(C)OC1=O	-6
O=C1NC(=O)N(c2ccccc2)C(=O)/C1=C/c1ccc(-c2ccccc2C(=O)O)o1	8
Cc1ccc(NCC(=O)N/N=C\c2cccc(OC(=O)c3ccco3)c2)cc1	100
CCCC1=NN2C(=N)/C(=C/c3cc(OC)ccc3OC)C(=O)N=C2S1	112*
Cc1cc(C(=O)O)ccc1-n1c(C)ccc1C	58
Cc1ccc(CNC(=O)C(=O)NCc2ccco2)cc1	-8
SMILES	VHR inh color
CCOC(=O)C1=NNC(C(=O)c2ccccc2)C1c1cccc(Br)c1 (stereo not drawn)	37
O=C(Nc1ccc(Br)cc1)C1C(c2ccccc2)=C1c1ccccc1	-11
COc1ccc2c(c1)c(/C=C/c1nc3ccccc3c(=O)n1-c1cccc([N+](=O)[O-])c1)c(C)n2C	25
Cc1ccccc1NCN1C(=O)S/C(=C/C=C/c2ccccc2)C1=O	-14
COC(=O)c1sc(NC(=O)COc2ccc3ccccc3c2)c(C(N)=O)c1C	97*
COc1ccc(N2C(=O)NC(=O)/C(=C/c3ccc(OCc4ccccc4F)cc3)C2=O)cc1	-5
O=C(/C=C/c1ccccc1)NC(=S)Nc1cccc(NC(=O)c2cccc(Cl)c2)c1	-17
Cc1ccc(-n2c(C)cc(/C=N/NC(=O)c3ccncc3)c2C)cc1C	48
Cn1c2c(c(=O)n(C)c1=O)C(c1ccc([N+](=O)[O-])o1)C1=C(N2)c2ccccc2C1=O (stereo not drawn)	0
O=C1C2C3C=CC(CC3)C2C(=O)N1/N=C/c1ccc(I)o1 (stereo not drawn)	15
COc1ccc(N(CC(=O)Nc2cccc(Cl)c2)S(C)(=O)=O)cc1	-7
CCOc1ccc(Nc2nc(O)c(C3=c4cc(Br)ccc4=NC3=O)s2)cc1	-14
O=C(Nc1ccc(-c2nc3ccccc3s2)c(O)c1)c1cc2ccccc2o1	-7
Oc1ccc(Br)cc1CN1CCN(Cc2ccco2)CC1	-6
C#CCOc1c(Br)cc(/C=C2\C(=O)NC(=O)N(c3ccc(Cl)cc3)C2=O)cc1OC	0
COc1ccc(NC(=O)Nc2ccccc2)c(OC)c1	-4
C=CCc1ccccc1OCCn1cc(/C=C2/SC(=S)N(C)C2=O)c2ccccc21	-5
CC(C)NC(=O)C1C(c2ccccc2)=C1c1ccccc1	120*
O=C(O)C1Nc2c(C(=O)N3CCCC3)cccc2C2C=CCC12 (stereo not drawn)	-1
O=C1NC(=S)N(c2cccc(Br)c2)C(=O)/C1=C/c1ccc(-c2ccc(C(=O)O)cc2)o1	92
N#Cc1c(-c2ccc(F)cc2)c(C#N)c2nc3ccccc3n2c1N	-13
CCCCOc1ccc(C(=O)Nc2sc(C)c(CC)c2C(N)=O)cc1	70*
COc1ccc(OC)c(N(CC(=O)N2CCN(c3ccccc3)CC2)S(=O)(=O)c2ccccc2)c1	29
Cc1cccc2sc(NC(=O)/C=C\C(=O)O)nc12	12
Cc1ccc(NCC(=O)N/N=C\c2ccc(OC(=O)c3ccccc3)cc2)cc1	-10
SMILES	VHR inh color
O=S(=O)(Nc1cc(Cl)c(O)c2ccccc12)c1ccc(F)cc1	55
CC(C)=C1C(=O)NN(c2ccccc2)C1=O	83*
O=C1NC(=O)N(c2ccccc2)C(=O)/C1=C\c1ccc(-c2ccc(C(=O)O)cc2)o1	-20
O=C(Nc1cccc2c1C(=O)c1c(NC(=O)c3ccccc3)cccc1C2=O)c1ccccc1	-8
Cc1c(Cl)cccc1NC(=O)C1(C)CC2c3ccccc3C1c1ccccc12 (stereo not drawn)	79*
O=C(Nc1ccccc1)Nc1nnc(C(c2ccccc2)c2ccccc2)s1	-18
COc1ccc(C(=O)CC(Nc2ccc(C)c(Cl)c2)c2ccccc2)cc1 (stereo not drawn)	25
COC(=O)CN(c1ccccc1C)S(=O)(=O)c1ccccc1	-43
COc1ccc(-n2nc3cc(C)c(NC(=O)/C=C/c4ccccc4)cc3n2)cc1	15
CCOc1cccc(=O)c2c(C)[nH]c(C)c12	75*
O=C(NCC1CCCO1)C(=O)Nc1ccc(Cl)c(C(F)(F)F)c1 (stereo not drawn)	-20
Cc1cc(/C=N\Nc2ccc([N+](=O)[O-])cn2)c(C)n1-c1ccc(C(=O)O)cc1	22
CN(C)C1=C/C(=N/S(=O)(=O)c2ccccc2)c2ccccc2C1=O	1
CCOC(=O)c1c(NC(=O)Oc2ccccc2)sc2c1CCC(C)C2 (stereo not drawn)	-7
CC(=O)N1c2ccc3ccccc3c2C2C=CCC2C1c1ccc(Br)cc1 (stereo not drawn)	2
COc1ccc(C2CC(=O)C3=C(C2)Nc2ccccc2NC3c2c(F)cccc2Cl)cc1 (stereo not drawn)	8
O=C(COc1ccc(Cl)cc1)Nc1ccccc1C(F)(F)F	-2
CC1=C(C(=O)Nc2cccc(C)c2)C(c2ccc(O)cc2)NC(=O)N1 (stereo not drawn)	-7
COc1ccc(C2CC(=O)Nc3c2cc(Br)c2ccccc32)cc1OC (stereo not drawn)	67*
CCOC(=O)c1c(-n2ncnc2-c2ccc([N+](=O)[O-])cc2)sc2c1CCCC2	-28
N#Cc1c(-c2cccc(Br)c2)c(C#N)c2nc3ccccc3n2c1N	-39
O=C1C(=Cc2ccc(I)o2)C(=O)c2ccccc21	4
CCN1C(=O)/C(=C/c2ccc(C)o2)C(=O)NC1=S	37
O=C(Nc1ccc(O)c(-c2nc3cc(Cl)ccc3o2)c1)c1ccccc1	2
COc1ccc(C2/C(=C(\O)c3ccccc3)C(=O)C(=O)N2CCCCCC(=O)O)cc1OC (stereo not drawn)	-9
CCCCNC(=O)c1ccc(C(=O)NCCCC)cc1	7
CN(CCO)S(=O)(=O)c1ccc(N)cc1	-3
O=C(O)c1cc(-c2cccc([N+](=O)[O-])c2)nc2ccccc12	-13
C=CCN1C(=O)/C(=C\c2ccc(-c3cc([N+](=O)[O-])ccc3C)o2)C(=O)NC1=S	74*
COc1ccc(OC)c(/C=N\N2CCN(c3ccccc3OC)CC2)c1	6
